Test results published in PubChem BioAssay AID1159580 (chemical genetic matrix, 2015).
Several values for one entry are separate records, joined by “and”; a condition that tells them apart may be missing. Equal entries are not always repeated. Out of some 5,500 compounds screened, about 2,000 (36%) were called active. Inconclusive results (about 18%) are left out. Rule as the data show it: active = normalized growth mostly below about 0.91 (no sharp cut-off); inconclusive = no clear call, values can overlap the other calls; inactive = mostly above about 0.92. This is one part of the list.

Assay: chemical genetic growth profiling, strain panel (AID 1159580);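 also: tested at 20 µM; growth read once vehicle control cultures reached saturation at 30 °C; 1 = growth at the plate median or of vehicle wells; lower values mean less growth of the strain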
Conditions: S. cerevisiae deletion strains, growth OD

Measured: normalized growth

CN(N=O)C(=O)N[C@@H]1[C@@H](O)[C@H](O)[C@@H](CO)O[C@@H]1O
inactive: locus YAL021C, strain ccr4, stronger effect = lower value 1 | locus YAL026C, strain drs2, stronger effect = lower value 0.991 | locus YAL030W, strain snc1, stronger effect = lower value 0.988 | locus YBL061C, strain skt5, stronger effect = lower value 1.01 | locus YBR009C, strain hhf1, stronger effect = lower value 0.979 | locus YBR021W, strain FUR4, stronger effect = lower value 1 | locus YBR023C, strain chs3, stronger effect = lower value 0.999 | locus YBR171W, strain sec66, stronger effect = lower value 1.01 | locus YBR229C, strain ROT2, stronger effect = lower value 1 | locus YBR231C, strain swc5, stronger effect = lower value 0.997 | locus YBR279W, strain paf1, stronger effect = lower value 1.02 | locus YCL011C, strain gbp2, stronger effect = lower value 1 | locus YCL016C, strain dcc1, stronger effect = lower value 1.03 | locus YCL029C, strain bik1, stronger effect = lower value 0.99 | locus YCL061C, strain MRC1, stronger effect = lower value 1.02 | locus YCL069W, strain vba3, stronger effect = lower value 0.974 | locus YCR088W, strain abp1, stronger effect = lower value 0.973 | locus YDL005C, strain med2, stronger effect = lower value 0.98 | locus YDL035C, strain GPR1, stronger effect = lower value 1.03 | locus YDL040C, strain nat1, stronger effect = lower value 0.999 | locus YDL074C, strain BRE1, stronger effect = lower value 1.02 | locus YDL101C, strain DUN1, stronger effect = lower value 1.01 | locus YDL134C, strain PPH21, stronger effect = lower value 1.02 | locus YDL185W, strain tfp1, stronger effect = lower value 1.02 | locus YDL192W, strain arf1, stronger effect = lower value 1.01 | locus YDR001C, strain nth1, stronger effect = lower value 0.978 | locus YDR069C, strain doa4, stronger effect = lower value 0.986 | locus YDR101C, strain arx1, stronger effect = lower value 0.979 | locus YDR137W, strain rgp1, stronger effect = lower value 0.938 | locus YDR150W, strain NUM1, stronger effect = lower value 1.01 | locus YDR159W, strain sac3, stronger effect = lower value 0.945 | locus YDR162C, strain NBP2, stronger effect = lower value 1.04 | locus YDR195W, strain ref2 0.988 | locus YDR297W, strain sur2, stronger effect = lower value 0.998 | locus YDR318W, strain mcm21, stronger effect = lower value 1.01 | locus YDR334W, strain swr1, stronger effect = lower value 0.95 | locus YDR335W, strain msn5, stronger effect = lower value 0.981 | locus YDR388W, stronger effect = lower value 1.01 | locus YDR392W, strain spt3, stronger effect = lower value 0.956 | locus YDR502C, strain sam2, stronger effect = lower value 0.998 | locus YEL003W, strain gim4, stronger effect = lower value 0.995 | locus YEL037C, strain rad23, stronger effect = lower value 0.986 | locus YEL061C, strain CIN8 (second series), stronger effect = lower value 0.971 | locus YEL061C, strain CIN8, stronger effect = lower value 1.01 | locus YER015W, strain faa2, stronger effect = lower value 1 | locus YER016W, strain bim1, stronger effect = lower value 0.983 | locus YER110C, stronger effect = lower value 1.01 | locus YER111C, strain swi4, stronger effect = lower value 0.998 | locus YER155C, strain BEM2 (second series), stronger effect = lower value 0.983 | locus YER155C, strain BEM2, stronger effect = lower value 1 | locus YER167W, strain BCK2, stronger effect = lower value 1.02 | locus YFR010W, strain ubp6, stronger effect = lower value 0.954 | locus YGL078C, strain dbp3, stronger effect = lower value 1 | locus YGL086W, strain mad1, stronger effect = lower value 0.989 | locus YGL167C, strain pmr1, stronger effect = lower value 0.993 | locus YGL173C, strain kem1, stronger effect = lower value 1.01 | locus YGL227W, strain vid30, stronger effect = lower value 1.01 | locus YGL240W, strain doc1, stronger effect = lower value 0.985 | locus YGL248W, strain PDE1, stronger effect = lower value 0.996 | locus YGL253W, strain hxk2, stronger effect = lower value 0.982 | locus YGR078C, strain PAC10, stronger effect = lower value 0.999 | locus YGR135W, strain pre9, stronger effect = lower value 1.04 | locus YGR229C, strain SMI1, stronger effect = lower value 1.01 | locus YGR252W, strain gcn5, stronger effect = lower value 1.02 | locus YHR013C, strain ard1, stronger effect = lower value 0.999 | locus YHR027C, strain rpn1, stronger effect = lower value 0.99 | locus YHR030C, strain SLT2, stronger effect = lower value 1 and 1.02 | locus YHR079C, strain IRE1 (second series), stronger effect = lower value 1 | locus YHR079C, strain IRE1, stronger effect = lower value 1.07 | locus YHR094C, strain hxt1, stronger effect = lower value 1 | locus YHR129C, strain ARP1, stronger effect = lower value 0.998 | locus YHR142W, strain chs7, stronger effect = lower value 0.962 | locus YHR200W, strain rpn10, stronger effect = lower value 1.01 | locus YIL066C, strain RNR3, stronger effect = lower value 1.01 | locus YIL073C, strain SPO22, stronger effect = lower value 1.14 | locus YIL125W, strain kgd1, stronger effect = lower value 1 | locus YIR030C, strain dcg1, stronger effect = lower value 1 | locus YJL092W, strain hpr5, stronger effect = lower value 0.979 | locus YJL095W, strain BCK1 (second series), stronger effect = lower value 1 | locus YJL095W, strain BCK1, stronger effect = lower value 1.02 and 1 | locus YJL115W, strain asf1, stronger effect = lower value 0.981 | locus YJL129C, strain trk1, stronger effect = lower value 0.984 | locus YJL134W, strain LCB3, stronger effect = lower value 1 | locus YJL154C, strain vps35, stronger effect = lower value 0.998 | locus YJL164C, strain tpk1, stronger effect = lower value 0.993 | locus YJL166W, strain qcr8, stronger effect = lower value 1 | locus YJL168C, strain set2, stronger effect = lower value 1.01
